PubChem BioAssay AID1159580 (chemical genetic matrix, 2015)
Out of some 5,500 compounds screened, about 2,000 (36%) were called active. About 18% were inconclusive and are not listed. Rule as the data show it: active = normalized growth mostly below about 0.91 (no sharp cut-off); inconclusive = no clear call, values can overlap the other calls; inactive = mostly above about 0.92. The list shows a part of the results.

Assay: chemical genetic growth profiling, strain panel (AID 1159580);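 also: tested at 20 µM; growth read once vehicle control cultures reached saturation at 30 °C; 1 = growth at the plate median or of vehicle wells; lower values mean less growth of the strain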
Settings: S. cerevisiae deletion strains, growth OD

Measured: normalized growth

Oc1ccc2c(c1)OCC1c3cc4c(cc3OC21)OCO4 (stereo not drawn)
inactive: locus YBR021W, strain FUR4, active compounds read low 0.862 | locus YBR229C, strain ROT2, active compounds read low 0.957 | locus YCL029C, strain bik1, active compounds read low 0.946 | locus YDL035C, strain GPR1, active compounds read low 0.981 | locus YDL074C, strain BRE1, active compounds read low 1.03 | locus YDL101C, strain DUN1, active compounds read low 0.987 | locus YDL134C, strain PPH21, active compounds read low 1.02 | locus YDL185W, strain tfp1, active compounds read low 0.964 | locus YDL192W, strain arf1, active compounds read low 0.944 | locus YDR101C, strain arx1, active compounds read low 0.942 | locus YDR150W, strain NUM1, active compounds read low 1 | locus YDR162C, strain NBP2, active compounds read low 0.993 | locus YDR318W, strain mcm21, active compounds read low 0.962 | locus YDR388W, active compounds read low 0.966 | locus YDR502C, strain sam2, active compounds read low 0.961 | locus YEL061C, strain CIN8, active compounds read low 0.99 | locus YER110C, active compounds read low 0.954 | locus YER155C, strain BEM2, active compounds read low 1 | locus YER167W, strain BCK2, active compounds read low 1 | locus YGL078C, strain dbp3, active compounds read low 0.992 | locus YGL086W, strain mad1, active compounds read low 0.957 | locus YGL248W, strain PDE1, active compounds read low 1 | locus YGR135W, strain pre9, active compounds read low 0.993 | locus YGR252W, strain gcn5, active compounds read low 0.902 | locus YHR079C, strain IRE1 (second series), active compounds read low 0.995 | locus YHR094C, strain hxt1, active compounds read low 0.982 | locus YHR129C, strain ARP1, active compounds read low 1.02 | locus YHR200W, strain rpn10, active compounds read low 0.972 | locus YIL066C, strain RNR3, active compounds read low 0.999 | locus YIL073C, strain SPO22, active compounds read low 1.03 | locus YIL125W, strain kgd1, active compounds read low 0.968 | locus YIR030C, strain dcg1, active compounds read low 0.971 | locus YJL095W, strain BCK1, active compounds read low 0.929 | locus YJL134W, strain LCB3, active compounds read low 0.992 | locus YJL168C, strain set2, active compounds read low 0.996 | locus YJL187C, strain SWE1 (second series), active compounds read low 0.966 | locus YJR075W, strain HOC1, active compounds read low 0.999 | locus YKL009W, strain mrt4, active compounds read low 0.987 | locus YKL068W, active compounds read low 1 | locus YKL085W, strain MDH1 (second series), active compounds read low 1.02 | locus YKL085W, strain MDH1, active compounds read low 1.02 | locus YKL190W, strain CNB1, active compounds read low 1.01 | locus YLR039C, strain RIC1, active compounds read low 0.982 | locus YLR058C, strain SHM2, active compounds read low 0.962 | locus YLR102C, strain apc9, active compounds read low 0.984 | locus YLR268W, strain sec22, active compounds read low 0.906 | locus YLR371W, strain rom2, active compounds read low 0.973 | locus YML016C, strain PPZ1, active compounds read low 0.983 | locus YML032C, strain rad52, active compounds read low 0.956 | locus YML124C, strain tub3, active compounds read low 0.995 | locus YMR078C, strain ctf18, active compounds read low 1 | locus YMR223W, strain ubp8, active compounds read low 0.983 | locus YMR307W, strain GAS1, active compounds read low 1.04 | locus YNL067W, strain RPL9B, active compounds read low 1.01 | locus YNL128W, strain TEP1, active compounds read low 1.01 | locus YNL233W, strain BNI4, active compounds read low 1.05 | locus YNL250W, strain rad50, active compounds read low 1 | locus YNL271C, strain bni1, active compounds read low 0.974 | locus YNL298W, strain CLA4, active compounds read low 0.939 | locus YNL307C, strain MCK1, active compounds read low 0.95 | locus YNR052C, strain pop2, active compounds read low 0.994 | locus YOL012C, strain htz1 1.23 | locus YOL147C, strain pex11, active compounds read low 0.967 | locus YOR061W, strain CKA2, active compounds read low 0.988 | locus YOR069W, strain VPS5, active compounds read low 1.01 | locus YOR136W, strain idh2, active compounds read low 0.982 | locus YOR144C, strain elg1, active compounds read low 0.986 | locus YOR316C, strain cot1, active compounds read low 0.985 | locus YPL055C, strain LGE1, active compounds read low 0.963 | locus YPL241C, strain CIN2, active compounds read low 1.01 | locus YPR119W, strain clb2, active compounds read low 1.02 | locus YPR141C, strain kar3, active compounds read low 1.01 | locus YPR167C, strain met16, active compounds read low 1.01 | strain wtn01, active compounds read low 0.943
active: locus YKR001C, strain vps1, active compounds read low 0.863 | locus YLR418C, strain cdc73, active compounds read low 0.781 | locus YOR184W, strain ser1, active compounds read low 0.826 | locus YPR163C, strain tif3, active compounds read low 0.906
